Outcome and AC50 data for three compounds are collected here from PubChem BioAssay (EPA / NIEHS).

As usually defined, the AC50 is the midpoint of the concentration-response curve, whichever way the signal moves.

What all share (settings): mRNA level, 48 h; actives raise or lower the signal
Read-out in assay [1]: Glutathione S-transferase M3 (GSTM3), GSTM3 (gene 2947)
Description: LTEA_HepaRG_GSTM3: Life Technologies and Expression Analysis (LTEA) Assay for Glutathione S-transferase M3 (GSTM3) using HepaRG (AID 2283501). In short, it runs like this: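 HepaRG, plated 48 h, then serum-free induction medium; test chemical 48 h, duplicate; 100 uM top, half-log x8, 0.5% DMSO. Read-out: GSTM3 mRNA (TaqMan qRT-PCR, Fluidigm array). Bidirectional fit vs DMSO.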

Read-out in assay [2]: Heat shock 70 kDa protein 1 (HSPA1A), gene 3303
The assay is described as follows: LTEA_HepaRG_HSPA1A: Life Technologies and Expression Analysis (LTEA) Assay for Heat shock 70 kDa protein 1 (HSPA1A) using HepaRG (AID 2283502). The procedure, abridged: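 Readout is HSPA1A transcript level by microfluidic qRT-PCR, normalized to three housekeeping genes and analysed for gain or loss of signal relative to 0.5% DMSO. Human HepaRG cultures received test chemicals for 48 h at up to 100 uM.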

Read-out in assay [3]: Hypoxia-inducible factor 1-alpha (Homo sapiens) (UniProt Q16665)
Description: LTEA_HepaRG_HIF1A: Life Technologies and Expression Analysis (LTEA) Assay for Hypoxia-inducible factor 1 (HIF1A) Trancription factor using HepaRG (AID 2283503). In short, it runs like this:
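Differentiated HepaRG cells in serum-free induction medium exposed 48 h, in duplicate, to 8-point half-log series from 100 uM in 0.5% DMSO. HIF1A mRNA measured by TaqMan qRT-PCR, normalized to ACTB/GAPDH/POLR2A, fitted bidirectionally versus DMSO.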

Read-out in assay [4]: 3-Hydroxy-3-Methylglutaryl-CoA Synthase 2 (HMGCS2), HMGCS2 (gene 3158)
The assay is described as follows: LTEA_HepaRG_HMGCS2: Life Technologies and Expression Analysis (LTEA) Assay for 3-Hydroxy-3-Methylglutaryl-CoA Synthase 2 (HMGCS2) using HepaRG (AID 2283504). The procedure, abridged: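 HepaRG, plated 48 h then switched to serum-free induction media; cmpd 8-pt, max 100 uM, 1/2-log, 0.5% DMSO, n=2, 48 h. HMGCS2 mRNA by Fluidigm TaqMan qRT-PCR, ACTB/GAPDH/POLR2A norm; bidirectional fit vs DMSO.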

Read-out in assay [5]: HGF (gene 3082)
The assay is described as follows: LTEA_HepaRG_HGF: Life Technologies and Expression Analysis (LTEA) Assay for Hepatocyte Growth Facto (HGF) using HepaRG (AID 2283505). In short, it runs like this:
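Read-out is HGF transcript level by qRT-PCR, normalized to three housekeeping genes, fitted bidirectionally against 0.5% DMSO vehicle. Human HepaRG cells received test chemicals for 48 h at up to 100 uM.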

Read-out in assay [6]: Insulin Like Growth Factor 1 (IGF1), IGF1 (gene 3479)
The assay is described as follows: LTEA_HepaRG_IGF1: Life Technologies and Expression Analysis (LTEA) Assay for Insulin Like Growth Factor 1 (IGF1) using HepaRG (AID 2283506). In short, it runs like this: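 HepaRG, plated 48 h, then switched to serum-free induction media; test chemical 8-pt half-log from 100 uM (0.5% DMSO), duplicate, 48 h. Lysis in RLT, TaqMan qRT-PCR, norm. ACTB/GAPDH/POLR2A. Bidirectional fit vs DMSO.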

Read-out in assay [7]: Insulin-like growth factor-binding protein 1 (IGFBP1), IGFBP1 (gene 3484)
The assay is described as follows: LTEA_HepaRG_IGFBP1: Life Technologies and Expression Analysis (LTEA) Assay for Insulin-like growth factor-binding protein 1 (IGFBP1) using HepaRG (AID 2283508). In short, it runs like this: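 Thawed HepaRG cells are plated for 48 h, switched to serum-free induction medium, then dosed in duplicate for another 48 h (100 uM top, half-log steps). Lysates in RLT go to qRT-PCR, and gain or loss of signal is fitted relative to vehicle.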

Read-out in assay [8]: Interleukin 6 (IL6), IL6 (gene 3569)
Description: LTEA_HepaRG_IL6: Life Technologies and Expression Analysis (LTEA) Assay for Interleukin 6 (IL6) using HepaRG (AID 2283509). In short, it runs like this:
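Differentiated human HepaRG cells, plated 48 h then switched to serum-free induction medium, were exposed in duplicate for 48 h to eight half-log concentrations up to 100 uM in 0.5% DMSO. IL6 mRNA measured by qRT-PCR, normalized to ACTB/GAPDH/POLR2A.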

Read-out in assay [9]: Interleukin 6 Receptor (IL6R), IL6R (gene 3570)
Description: LTEA_HepaRG_IL6R: Life Technologies and Expression Analysis (LTEA) Assay for Interleukin 6 Receptor (IL6R) using HepaRG (AID 2283510). The procedure, abridged: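 Readout is IL6R transcript level by TaqMan qRT-PCR, normalized to three housekeeping genes and fitted bidirectionally against 0.5% DMSO controls. Human HepaRG cells received chemicals for 48 h in serum-free induction medium, highest concentration 100 uM.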

Read-out in assay [10]: Potassium channel subfamily K member 1 (KCNK1), KCNK1 (gene 3775)
The assay is described as follows: LTEA_HepaRG_KCNK1: Life Technologies and Expression Analysis (LTEA) Assay for Potassium channel subfamily K member 1 (KCNK1) using HepaRG (AID 2283511). In short, it runs like this: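 Differentiated human HepaRG cells in serum-free induction medium were exposed in duplicate for 48 h to 8 half-log concentrations up to 100 uM in 0.5% DMSO. KCNK1 mRNA was measured by TaqMan qRT-PCR, normalized to ACTB, GAPDH and POLR2A, and fitted bidirectionally versus DMSO.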

Read-out in assay [11]: Keratin 19 (KRT19), KRT19 (gene 3880)
Description: LTEA_HepaRG_KRT19: Life Technologies and Expression Analysis (LTEA) Assay for Keratin 19 (KRT19) using HepaRG (AID 2283512). In short, it runs like this: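 KRT19 transcript levels, measured by Fluidigm qRT-PCR against three housekeeping genes, are fitted for gain or loss of signal relative to DMSO. Human HepaRG cells receive test chemicals (top 100 uM, half-log steps, 0.5% DMSO) for 48 hours.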

Read-out in assay [12]: JUN Transcription Factor, JUN (gene 3725)
The assay is described as follows: LTEA_HepaRG_JUN: Life Technologies and Expression Analysis (LTEA) Assay for JUN Transcription Factor using HepaRG (AID 2283513). In short, it runs like this:
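Cells plated 48 h, medium switched to serum-free induction medium, then dosed 48 h (100 uM top, half-log dilutions, 0.5% DMSO). RNA isolated; JUN measured by qRT-PCR against three housekeeping genes; gain or loss fitted relative to DMSO.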

Read-out in assay [13]: Lipase C (LIPC), LIPC (gene 3990)
The assay is described as follows: LTEA_HepaRG_LIPC: Life Technologies and Expression Analysis (LTEA) Assay for Lipase C (LIPC) using HepaRG (AID 2283514). The procedure, abridged:
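Differentiated human HepaRG cells in serum-free induction medium were exposed in duplicate for 48 h to eight concentrations (top 100 uM, half-log steps, 0.5% DMSO). LIPC mRNA was quantified by TaqMan qRT-PCR, normalized to ACTB, GAPDH and POLR2A, with bidirectional fitting versus DMSO.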

Read-out in assay [14]: Lipoprotein lipase (LPL), LPL (gene 4023)
The assay is described as follows: LTEA_HepaRG_LPL: Life Technologies and Expression Analysis (LTEA) Assay for Lipoprotein lipase (LPL) using HepaRG (AID 2283515). In short, it runs like this:
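Differentiated human HepaRG cells in serum-free induction medium were exposed in duplicate for 48 h to eight half-log concentrations (top 100 uM) in 0.5% DMSO. LPL mRNA was quantified by TaqMan qRT-PCR, normalized to ACTB, GAPDH and POLR2A.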

Read-out in assay [15]: MicroRNA 122 (MIR122), gene 406906
The assay is described as follows: LTEA_HepaRG_MIR122: Life Technologies and Expression Analysis (LTEA) Assay for MicroRNA 122 (MIR122) using HepaRG (AID 2283516). Also: the transcript read is the microRNA miR-122. In short, it runs like this: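 HepaRG plated 48 h, switched to serum-free induction medium, then treated in duplicate for 48 h (100 uM top, half-log steps, 0.5% DMSO vehicle). RNA isolated, qRT-PCR performed, concentration-response fitted both directions relative to DMSO.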

Read-out in assay [16]: matrix metalloproteinase-10 (MMP10), MMP10 (gene 4319)
The assay is described as follows: LTEA_HepaRG_MMP10: Life Technologies and Expression Analysis (LTEA) Assay for matrix metalloproteinase-10 (MMP10) using HepaRG (AID 2283517). In short, it runs like this: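 HepaRG, collagen I, ~100,000 cells/well; serum-free induction medium; 48 h exposure, duplicate, 8-pt half-log to 100 uM, 0.5% DMSO. Readout: TaqMan qRT-PCR, normalized to ACTB/GAPDH/POLR2A; bidirectional fit vs DMSO.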

Read-out in assay [17]: MYC, MYC (gene 4609)
Description: LTEA_HepaRG_MYC: Life Technologies and Expression Analysis (LTEA) Assay for MYC using HepaRG (AID 2283518). The procedure, abridged: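 HepaRG, ~100,000 cells/well, collagen I; 48 h plating; serum-free induction medium; 48 h dosing, duplicate, 100 uM top, half-log, 0.5% DMSO; total RNA → qRT-PCR MYC; gain/loss fit vs DMSO.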

Read-out in assay [18]: Paternally Expressed 10 (PEG10), PEG10 (gene 23089)
The assay is described as follows: LTEA_HepaRG_PEG10: Life Technologies and Expression Analysis (LTEA) Assay for Paternally Expressed 10 (PEG10) using HepaRG (AID 2283520). The procedure, abridged: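 HepaRG, 48 h post-plating → serum-free induction medium → 48 h chemical exposure (duplicate, 8-pt, max 100 uM, half-log, 0.5% DMSO) → lysis in RLT → TaqMan qRT-PCR for PEG10, ACTB/GAPDH/POLR2A normalisation.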

Read-out in assay [19]: Intercellular Adhesion Molecule 1 (ICAM1), ICAM1 (gene 3383)
The assay is described as follows: LTEA_HepaRG_ICAM1: Life Technologies and Expression Analysis (LTEA) Assay for Intercellular Adhesion Molecule 1 (ICAM1) using HepaRG (AID 2283507). The procedure, abridged:
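Readout is qRT-PCR mRNA level, normalized to three housekeeping genes and fitted bidirectionally against 0.5% DMSO vehicle. Human HepaRG cultures received compound for 48 h, top concentration 100 uM with half-log dilutions.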

Read-out in assay [20]: matrix metalloproteinase-3 (MMP3), MMP3 (gene 4314)
The assay is described as follows: LTEA_HepaRG_MMP3: Life Technologies and Expression Analysis (LTEA) Assay for matrix metalloproteinase-3 (MMP3) using HepaRG (AID 2283519). In short, it runs like this: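 Differentiated human HepaRG cells, plated 48 h on collagen I, were exposed in duplicate for 48 h in serum-free induction medium to eight half-log concentrations up to 100 uM in 0.5% DMSO. MMP3 mRNA was quantified by TaqMan qRT-PCR, normalised to ACTB, GAPDH and POLR2A.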

SMILES strings stand for the structures. Active and inactive are the calls of the source. The calls were made as follows: active = hit-call score of the fitted dose curve at least 0.9, where 1 is the maximum; inactive = score below 0.9.

Sequence of Hypoxia-inducible factor 1-alpha (Homo sapiens) (Q16665 whole entry, looked up): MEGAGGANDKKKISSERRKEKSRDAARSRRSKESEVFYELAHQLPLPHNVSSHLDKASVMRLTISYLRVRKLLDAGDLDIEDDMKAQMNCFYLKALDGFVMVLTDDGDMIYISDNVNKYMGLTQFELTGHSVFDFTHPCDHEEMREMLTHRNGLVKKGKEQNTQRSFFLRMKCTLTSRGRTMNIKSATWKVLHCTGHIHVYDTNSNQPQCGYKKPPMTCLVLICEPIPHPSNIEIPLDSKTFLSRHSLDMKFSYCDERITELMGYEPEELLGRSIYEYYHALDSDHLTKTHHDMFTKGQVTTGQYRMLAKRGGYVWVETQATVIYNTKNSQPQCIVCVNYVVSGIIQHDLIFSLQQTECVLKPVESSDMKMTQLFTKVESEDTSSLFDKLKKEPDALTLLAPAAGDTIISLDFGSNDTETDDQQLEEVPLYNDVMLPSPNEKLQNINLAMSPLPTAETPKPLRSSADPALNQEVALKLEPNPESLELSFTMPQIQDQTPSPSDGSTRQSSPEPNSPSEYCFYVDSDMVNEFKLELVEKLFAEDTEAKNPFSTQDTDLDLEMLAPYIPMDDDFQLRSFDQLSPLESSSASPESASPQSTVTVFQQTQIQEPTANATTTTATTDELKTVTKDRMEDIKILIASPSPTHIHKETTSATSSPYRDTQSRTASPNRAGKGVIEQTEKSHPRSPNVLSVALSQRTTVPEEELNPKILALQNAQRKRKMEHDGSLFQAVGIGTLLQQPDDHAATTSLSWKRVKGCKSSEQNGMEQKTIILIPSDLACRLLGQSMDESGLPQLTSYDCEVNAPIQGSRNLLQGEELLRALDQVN

Take `CCN(CC)CCO`: the compound was classed as inactive in [1], in assay [2], in assay [3], in assay [4], in assay [5] and in assay [6]. In addition, the outcome in assay [7], in assay [8], in assay [9], in assay [10], in [11] and in assay [12] was inactive. In addition, the compound was classed as inactive in [13], in assay [14], in [15], in [16], in [17] and in assay [18].

`CN(C)c1ccc(C(=O)c2ccc(N(C)C)cc2)cc1`: the result in assay [1], in assay [2], in [3], in assay [4], in assay [5] and in assay [6] was inactive. Besides, the outcome in assay [19], in assay [7], in [10], in assay [12], in assay [14] and in assay [15] was inactive. In addition, the outcome in [16], in assay [17] and in assay [20] was inactive. Also, the AC50 in assay [11] is 13.5 µM (active); in [13], 33 µM (active); in [18] it was 22.3 µM (active).

With `O=P(OCCCl)(OCCCl)OCCCl`, the call in [1], in assay [3], in [4], in assay [5], in [6] and in assay [19] was inactive. In addition, the compound was classed as inactive in assay [7], in assay [9], in [10], in assay [11], in assay [12] and in [13]. The compound was called inactive in [14], in assay [15], in [16], in assay [17] and in [18]. Besides, the AC50 in [2] is 9.92 µM (active).
